PubChem BioAssay (EPA / NIEHS)
Calls of active or inactive are those of the source. Rule for the calls: active = hit-call score of the fitted dose curve at least 0.9, where 1 is the maximum; inactive = score below 0.9.

Key:
Conditions in all cases: mRNA level, 48 h; actives raise or lower the signal
MYC, MYC (gene 4609) = test: LTEA_HepaRG_MYC: Life Technologies and Expression Analysis (LTEA) Assay for MYC using HepaRG (AID 2283518)
In short: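 Differentiated human HepaRG cells, plated 48 h then switched to serum-free induction medium, were exposed in duplicate for 48 h to 8-point half-log series up to 100 uM in 0.5% DMSO. MYC mRNA measured by qRT-PCR, normalized to ACTB/GAPDH/POLR2A.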

[1] = read-out: matrix metalloproteinase-3 (MMP3), MMP3 (gene 4314); test: LTEA_HepaRG_MMP3: Life Technologies and Expression Analysis (LTEA) Assay for matrix metalloproteinase-3 (MMP3) using HepaRG (AID 2283519)
In short: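 qRT-PCR read-out of MMP3 mRNA (normalised to three housekeeping genes) in HepaRG liver cells after 48 h chemical exposure; 8-point half-log series, top 100 uM, 0.5% DMSO vehicle. Bidirectional curve fitting against DMSO baseline.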

[2] = read-out: Paternally Expressed 10 (PEG10), PEG10 (gene 23089); test: LTEA_HepaRG_PEG10: Life Technologies and Expression Analysis (LTEA) Assay for Paternally Expressed 10 (PEG10) using HepaRG (AID 2283520);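 for AC50: PEG10 transcript by qRT-PCR normalised to ACTB GAPDH and POLR2A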
In short: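 After 48 h exposure of differentiated HepaRG cells (0.5% DMSO vehicle, eight concentrations up to 100 uM, duplicates), PEG10 mRNA was measured by TaqMan qRT-PCR. Values were normalised to endogenous control genes and analysed bidirectionally against vehicle.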

[3] = read-out: Nuclear factor NF-kappa-B p105 subunit (Homo sapiens) (UniProt P19838); test: LTEA_HepaRG_NFKB1: Life Technologies and Expression Analysis (LTEA) Assay for Nuclear Factor Kappa B Subunit 1 (NFKB1) using HepaRG (AID 2283521)
In short: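 HepaRG, 48 h exposure; 8-pt half-log series from 100 uM in 0.5% DMSO; duplicates. Readout: NFKB1 mRNA by qRT-PCR (Fluidigm arrays), housekeeping-normalized. Gain/loss fit vs DMSO baseline.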

[4] = read-out: Protein phosphatase 2A (PPP2R4), PTPA (gene 5524); test: LTEA_HepaRG_PPP2R4: Life Technologies and Expression Analysis (LTEA) Assay for Protein phosphatase 2A (PPP2R4) using HepaRG (AID 2283522)
In short: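 Using HepaRG cultures maintained in 0.5% DMSO, chemicals are tested 48 h at up to 100 uM in duplicate. Induction or suppression of PPP2R4 mRNA, measured by qRT-PCR, is fitted bidirectionally against the vehicle baseline.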

[5] = read-out: Phosphatase and tensin (PTEN), PTEN (gene 5728); test: LTEA_HepaRG_PTEN: Life Technologies and Expression Analysis (LTEA) Assay for Phosphatase and tensin (PTEN) using HepaRG (AID 2283523)
In short: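 HepaRG, 48 h exposure, 8-pt half-log series from 100 uM top, 0.5% DMSO vehicle, duplicates. Readout: Fluidigm qRT-PCR of PTEN transcript; housekeeping normalization (ACTB, GAPDH, POLR2A). Gain or loss fitted relative to DMSO baseline.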

[6] = read-out: solute carrier (SLC22A1), SLC22A1 (gene 6580); test: LTEA_HepaRG_SLC22A1: Life Technologies and Expression Analysis (LTEA) Assay for solute carrier (SLC22A1) using HepaRG (AID 2283524);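 for AC50: TaqMan qRT-PCR normalized to ACTB GAPDH and POLR2A housekeeping genes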
In short: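 qRT-PCR readout (TaqMan, Fluidigm arrays) of SLC22A1 transcript, normalized to three housekeeping genes; bidirectional curve fit relative to 0.5% DMSO vehicle. Differentiated human HepaRG cells, 48 h chemical exposure, top concentration 100 uM, half-log steps, eight points.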

[7] = read-out: Pyruvate Dehydrogenase Kinase 4 (PDK4), PDK4 (gene 5166); test: LTEA_HepaRG_PDK4: Life Technologies and Expression Analysis (LTEA) Assay for Pyruvate Dehydrogenase Kinase 4 (PDK4) using HepaRG (AID 2283525)
In short: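 HepaRG (human liver line), 48 h chemical exposure, 8-pt half-log CRC top 100 uM, 0.5% DMSO vehicle, duplicates. Readout: TaqMan qRT-PCR of PDK4 mRNA, housekeeping-normalized; gain/loss fit relative to DMSO baseline.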

[8] = read-out: NAD(P)H dehydrogenase [quinone] 1 (NQO1), NQO1 (gene 1728); test: LTEA_HepaRG_NQO1: Life Technologies and Expression Analysis (LTEA) Assay for NAD(P)H dehydrogenase [quinone] 1 (NQO1) using HepaRG (AID 2283526)
In short: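 In this assay, gene expression is read by qRT-PCR after 48 h exposure of HepaRG cells to eight concentrations (max 100 uM, half-log) in 0.5% DMSO. Each chemical runs in duplicate, and activity is scored relative to vehicle.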

[9] = read-out: Nuclear factor erythroid 2-related factor 2 (Homo sapiens) (UniProt Q16236); test: LTEA_HepaRG_NFE2L2: Life Technologies and Expression Analysis (LTEA) Assay for Nuclear factor erythroid 2-related factor 2 (NFE2L2) Transcription Factor using HepaRG (AID 2283527)
In short: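 HepaRG, 48 h dosing, 8-pt half-log series from 100 uM in 0.5% DMSO, duplicates. Read-out: NFE2L2 mRNA by qRT-PCR (ACTB/GAPDH/POLR2A normalization). Bidirectional curve fit vs DMSO baseline.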

Measured: AC50

Chain of Nuclear factor NF-kappa-B p105 subunit (Homo sapiens) (P19838 whole entry, looked up): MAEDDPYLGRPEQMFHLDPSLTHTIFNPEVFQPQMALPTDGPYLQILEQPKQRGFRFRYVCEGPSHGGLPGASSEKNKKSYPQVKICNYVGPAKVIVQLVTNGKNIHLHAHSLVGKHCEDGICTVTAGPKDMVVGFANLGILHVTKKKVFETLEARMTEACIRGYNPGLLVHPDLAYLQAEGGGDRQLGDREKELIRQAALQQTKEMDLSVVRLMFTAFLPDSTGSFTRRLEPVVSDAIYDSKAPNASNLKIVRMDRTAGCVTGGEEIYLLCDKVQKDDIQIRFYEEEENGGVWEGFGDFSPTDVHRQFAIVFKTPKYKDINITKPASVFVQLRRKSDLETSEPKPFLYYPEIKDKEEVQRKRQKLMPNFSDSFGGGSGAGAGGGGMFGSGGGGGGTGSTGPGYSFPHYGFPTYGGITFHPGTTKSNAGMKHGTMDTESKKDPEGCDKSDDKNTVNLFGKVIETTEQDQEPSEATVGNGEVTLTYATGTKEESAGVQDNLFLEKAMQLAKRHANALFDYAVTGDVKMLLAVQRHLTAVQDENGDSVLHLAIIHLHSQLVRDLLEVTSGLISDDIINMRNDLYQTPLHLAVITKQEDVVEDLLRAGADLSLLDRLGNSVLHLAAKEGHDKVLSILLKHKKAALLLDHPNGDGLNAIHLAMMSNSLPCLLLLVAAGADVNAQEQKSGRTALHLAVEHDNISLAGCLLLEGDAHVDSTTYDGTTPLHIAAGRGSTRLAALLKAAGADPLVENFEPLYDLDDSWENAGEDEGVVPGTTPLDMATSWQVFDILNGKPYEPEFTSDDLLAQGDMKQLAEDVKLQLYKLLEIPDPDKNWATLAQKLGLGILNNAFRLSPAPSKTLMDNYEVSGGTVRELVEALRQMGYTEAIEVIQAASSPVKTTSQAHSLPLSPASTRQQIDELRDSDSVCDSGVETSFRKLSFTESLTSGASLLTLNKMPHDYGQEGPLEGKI
Chain of Nuclear factor erythroid 2-related factor 2 (Homo sapiens) (Q16236 whole entry, looked up): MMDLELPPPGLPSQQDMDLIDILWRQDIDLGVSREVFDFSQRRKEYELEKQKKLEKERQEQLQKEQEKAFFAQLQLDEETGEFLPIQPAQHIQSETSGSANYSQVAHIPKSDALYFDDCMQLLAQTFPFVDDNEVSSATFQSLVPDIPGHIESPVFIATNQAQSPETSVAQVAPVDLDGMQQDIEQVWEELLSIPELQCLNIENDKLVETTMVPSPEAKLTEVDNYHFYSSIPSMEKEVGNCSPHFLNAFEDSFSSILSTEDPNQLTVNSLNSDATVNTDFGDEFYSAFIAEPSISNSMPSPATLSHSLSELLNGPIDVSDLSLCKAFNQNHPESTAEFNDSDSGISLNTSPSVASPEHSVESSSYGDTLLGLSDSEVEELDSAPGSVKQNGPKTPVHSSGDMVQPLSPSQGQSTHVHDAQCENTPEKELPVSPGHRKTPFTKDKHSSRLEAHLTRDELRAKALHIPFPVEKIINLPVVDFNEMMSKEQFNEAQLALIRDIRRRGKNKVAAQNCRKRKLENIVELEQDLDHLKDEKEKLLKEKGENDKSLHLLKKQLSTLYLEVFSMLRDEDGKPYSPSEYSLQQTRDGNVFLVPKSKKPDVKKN

O=C1OC(c2ccc(O)cc2)(c2ccc(O)cc2)c2ccccc21
active: [2] 76.1 µM | [6] 78 µM | [7] 50 µM
inactive: MYC, MYC (gene 4609) | [1] | [3] | [4] | [5]

N[C@@H](Cc1c[nH]c2ccccc12)C(=O)O
inactive: MYC, MYC (gene 4609) | [1] | [2] | [3] | [5] | [6] | [7] | [8] | [9]

Cc1ccc(-c2cc(C(F)(F)F)nn2-c2ccc(S(N)(=O)=O)cc2)cc1
active: MYC, MYC (gene 4609) 67.3 µM | [2] 64.2 µM | [3] 70.2 µM | [6] 55.9 µM | [9] 62.7 µM
inactive: [1] | [5] | [7] | [8]

CC(=O)OCC(COC(C)=O)OC(C)=O
inactive: MYC, MYC (gene 4609) | [1] | [2] | [3] | [5] | [6] | [7] | [8] | [9]

CCN(CC)CCOc1ccc(C(=C(Cl)c2ccccc2)c2ccccc2)cc1
active: MYC, MYC (gene 4609) 56.1 µM | [3] 77.1 µM | [5] 78.5 µM | [6] 17.1 µM | [7] 42 µM
inactive: [1] | [2] | [8]

CSc1ccc(Oc2ccc(S(N)(=O)=O)cc2CN(C)C)cc1C
inactive: MYC, MYC (gene 4609) | [1] | [3] | [5] | [6] | [7] | [9]
active: [2] 72.7 µM

C/C=C/c1ccc(OC)cc1
inactive: MYC, MYC (gene 4609) | [1] | [2] | [3] | [5] | [6] | [7] | [9]

Oc1ccc(O)cc1
inactive: MYC, MYC (gene 4609) | [1] | [2] | [3] | [5] | [6] | [7] | [9]

OCC(O)CO
inactive: MYC, MYC (gene 4609) | [1] | [2] | [5] | [6] | [7] | [8]
active: [3] 1.06 µM

Cc1occc(=O)c1O
inactive: MYC, MYC (gene 4609) | [1] | [2] | [3] | [5] | [6] | [7] | [9]

Cc1cc(SC2=C(O)C[C@@](CCc3ccc(N)cc3)(C(C)C)OC2=O)c(C(C)(C)C)cc1CO
active: [6] 7.05 µM | [7] 13.5 µM
inactive: MYC, MYC (gene 4609) | [1] | [2] | [3] | [5]

CCCCC(CC)COC(=O)CCCCCCCC(=O)OCC(CC)CCCC (stereo not drawn)
inactive: MYC, MYC (gene 4609) | [1] | [2] | [3] | [4] | [5] | [7] | [8] | [9]

CC(C)COC(=O)CCCCC(=O)OCC(C)C
inactive: MYC, MYC (gene 4609) | [1] | [2] | [3] | [5] | [6] | [7]

O=[Si]=O
inactive: MYC, MYC (gene 4609) | [1] | [2] | [3] | [5] | [6] | [7] | [8]

COC(=O)CCCC(=O)OC
inactive: MYC, MYC (gene 4609) | [1] | [2] | [3] | [4] | [5] | [7] | [8] | [9]
